Holding throughout (assay): yeast three-hybrid, YBZ-1, SC-Leu-His + 0.5 mM 3-AT, 4 days
Holding throughout (settings): tags: N-Gal4 AD-HA kept; label: inside an RPR1-promoter hybrid RNA with tandem MS2 sites; ssRNA

Assay [1] addresses PUM1 PUF domain R1-RKK (Homo sapiens, UniProt Q14671 828-1176, S863R;R864K;Q867K). In a few lines: (§1)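 A centromeric plasmid in strain YBZ-1 co-expressed Pumilio-1 PUF domain libraries, randomized at the three base-contacting residues of each repeat, with matching RNA elements; the strain carries a LexA–MS2 coat fusion and a HIS3 reporter. After four days on SC-Leu (input) or SC-Leu-His + 0.5 mM 3-AT (selection), the repeat regions were PCR-amplified and Illumina-sequenced. The interaction score is the log change in variant frequency from input to selection, using log2 and a pseudocount of 1 where absent.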

For assay [2], the target named is PUM1 PUF domain R1-KGT (Homo sapiens, UniProt Q14671 828-1176, S863K;R864G;Q867T). In a few lines:
as §1

Assay [3] has as its target PUM1 PUF domain R2-EWG (Homo sapiens, UniProt Q14671 828-1176, N899E;Y900W;Q903G). In a few lines:
as §1

Assay [4] concerns the target T1, PUM1 PUF domain R6-TWD (Homo sapiens, UniProt Q14671 828-1176, N1043T;Y1044W;Q1047D).
T1 sequence: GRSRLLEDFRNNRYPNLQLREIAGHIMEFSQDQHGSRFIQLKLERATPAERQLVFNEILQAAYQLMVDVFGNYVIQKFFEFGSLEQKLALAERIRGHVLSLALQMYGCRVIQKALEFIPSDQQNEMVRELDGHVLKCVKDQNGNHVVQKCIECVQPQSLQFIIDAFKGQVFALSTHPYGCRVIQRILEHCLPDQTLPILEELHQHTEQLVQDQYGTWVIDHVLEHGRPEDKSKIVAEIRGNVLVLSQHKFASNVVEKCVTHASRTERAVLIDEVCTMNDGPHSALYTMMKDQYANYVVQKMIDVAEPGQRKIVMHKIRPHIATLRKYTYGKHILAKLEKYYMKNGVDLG
Put shortly:
as §1

The target of assay [5] is PUM1 PUF domain R4-DFM (Homo sapiens, UniProt Q14671 828-1176, N971D;H972F;Q975M). Put shortly: as §1
In assay [6] the target is PUM1 PUF domain R4-TPS (Homo sapiens, UniProt Q14671 828-1176, N971T;H972P;Q975S). In a few lines:
as §1

Assay [7] concerns the target PUM1 PUF domain R5-DRN (Homo sapiens, UniProt Q14671 828-1176, C1007D;Q1011N). In a few lines:
as §1

The target in assay [8] is PUM1 PUF domain R5-RLM (Homo sapiens, UniProt Q14671 828-1176, C1007R;R1008L;Q1011M). In a few lines:
as §1

For assay [9], the target named is PUM1 PUF domain R5-RCC (Homo sapiens, UniProt Q14671 828-1176, C1007R;R1008C;Q1011C). In a few lines:
as §1

Assay [10] has as its target PUM1 PUF domain R5-RQG (Homo sapiens, UniProt Q14671 828-1176, C1007R;R1008Q;Q1011G). In a few lines:
as §1

In assay [11] the target is PUM1 PUF domain R1-KIL (Homo sapiens, UniProt Q14671 828-1176, S863K;R864I;Q867L). Put shortly: as §1
For assay [12], the target named is PUM1 PUF domain R4-RMI (Homo sapiens, UniProt Q14671 828-1176, N971R;H972M;Q975I). In a few lines: as §1
The target of assay [13] is T2, PUM1 PUF domain R6-HHS (Homo sapiens, UniProt Q14671 828-1176, N1043H;Y1044H;Q1047S).
T2 sequence: T1 sequence with T216H, W217H, D220S
In a few lines: as §1

For assay [14], the target named is T3, PUM1 PUF domain R6-NFW (Homo sapiens, UniProt Q14671 828-1176, Y1044F;Q1047W).
T3 sequence: T1 sequence with T216N, W217F, D220W
In a few lines:
as §1

Assay [15] has as its target PUM1 PUF domain R3-GFW (Homo sapiens, UniProt Q14671 828-1176, C935G;R936F;Q939W). Put shortly: as §1
Assay [16] addresses PUM1 PUF domain R8-HYN (Homo sapiens, UniProt Q14671 828-1176, N1122H;Q1126N). In a few lines:
as §1

Assay [17] deals with PUM1 PUF domain R4-SNG (Homo sapiens, UniProt Q14671 828-1176, N971S;H972N;Q975G). In a few lines: as §1

Residue numbers refer to the chain shown, from its start.

Consider “GGCUAGAACUAGUGGAUCCCCCGGCGCCCGGCGGCUCGAGCCCGGGUAAGUGUAAAUUGUCUGCAUGCCGCCGGGCGCCAUGCCUGCAGGUCGACUCUAGAAAACAUG”, for which the binding signal in assay [1] was 3.57 log2 enrichment (interaction score); in [2] it was 3.61 log2 enrichment (interaction score).

Regarding “GGCUAGAACUAGUGGAUCCCCCGGCGCCCGGCGGCUCGAGCCCGGGUAAGUGUAAAGAGUCUGCAUGCCGCCGGGCGCCAUGCCUGCAGGUCGACUCUAGAAAACAUG”, the binding signal in assay [3] is 4.05 log2 enrichment (interaction score).

Consider “GGCUAGAACUAGUGGAUCCCCCGGCGCCCGGCGGCUCGAGCCCGGGUAAGUGAAAAUAGUCUGCAUGCCGCCGGGCGCCAUGCCUGCAGGUCGACUCUAGAAAACAUG”, for which the binding signal in [4] is 3.18 log2 enrichment (interaction score).

With “GGCUAGAACUAGUGGAUCCCCCGGCGCCCGGCGGCUCGAGCCCGGGUAAGUGUACAUAGUCUGCAUGCCGCCGGGCGCCAUGCCUGCAGGUCGACUCUAGAAAACAUG”, the binding signal is 5.35 log2 enrichment (interaction score) in [5] and 4.18 log2 enrichment (interaction score) in assay [6].

Regarding “GGCUAGAACUAGUGGAUCCCCCGGCGCCCGGCGGCUCGAGCCCGGGUAAGUGUCAAUAGUCUGCAUGCCGCCGGGCGCCAUGCCUGCAGGUCGACUCUAGAAAACAUG”, the binding signal in assay [7] was 1.45 log2 enrichment (interaction score); in assay [8] it was 1.79 log2 enrichment (interaction score); in [9] it was 4.34 log2 enrichment (interaction score); in assay [10], 5.03 log2 enrichment (interaction score).

For “GGCUAGAACUAGUGGAUCCCCCGGCGCCCGGCGGCUCGAGCCCGGGUAAGUGUAAAUCGUCUGCAUGCCGCCGGGCGCCAUGCCUGCAGGUCGACUCUAGAAAACAUG”, the binding signal is 4.83 log2 enrichment (interaction score) in assay [2] and 2.59 log2 enrichment (interaction score) in assay [11].

Consider “GGCUAGAACUAGUGGAUCCCCCGGCGCCCGGCGGCUCGAGCCCGGGUAAGUGUAAAUAGUCUGCAUGCCGCCGGGCGCCAUGCCUGCAGGUCGACUCUAGAAAACAUG”, for which the binding signal in [12] was 3.31 log2 enrichment (interaction score); in [7] it was 3.15 log2 enrichment (interaction score); in assay [5], 5.89 log2 enrichment (interaction score); in assay [13], 4.38 log2 enrichment (interaction score); in assay [14], 2.25 log2 enrichment (interaction score); in assay [15], 5.77 log2 enrichment (interaction score). In addition, the binding signal in assay [16] was 2.92 log2 enrichment (interaction score); in assay [17], 1.17 log2 enrichment (interaction score); in assay [6], 3 log2 enrichment (interaction score); in [10], 0.8 log2 enrichment (interaction score).

(Values after article PMC8384837, “Expanding the binding specificity for RNA recognition by a PUF domain”.)
